Screening results (PubChem)
Only some compounds are listed: those with a hit (about 3.4% of all), similar ones and a draw of the others.
FBW7 act: activators of human E3 ligase FBW7 | AID 1259310 | AlphaScreen FBW7–phospho-cyclin E peptide binding, activator screen | Q969H0 | normalized activity (activation), % at 26.1 µM | actives 0.13% (n = 650,000); in the data active = normalized activity above about 1.9%;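 also: purified mutant Fbw7 with reduced substrate affinity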
Target sequence (Q969H0 whole entry, looked up): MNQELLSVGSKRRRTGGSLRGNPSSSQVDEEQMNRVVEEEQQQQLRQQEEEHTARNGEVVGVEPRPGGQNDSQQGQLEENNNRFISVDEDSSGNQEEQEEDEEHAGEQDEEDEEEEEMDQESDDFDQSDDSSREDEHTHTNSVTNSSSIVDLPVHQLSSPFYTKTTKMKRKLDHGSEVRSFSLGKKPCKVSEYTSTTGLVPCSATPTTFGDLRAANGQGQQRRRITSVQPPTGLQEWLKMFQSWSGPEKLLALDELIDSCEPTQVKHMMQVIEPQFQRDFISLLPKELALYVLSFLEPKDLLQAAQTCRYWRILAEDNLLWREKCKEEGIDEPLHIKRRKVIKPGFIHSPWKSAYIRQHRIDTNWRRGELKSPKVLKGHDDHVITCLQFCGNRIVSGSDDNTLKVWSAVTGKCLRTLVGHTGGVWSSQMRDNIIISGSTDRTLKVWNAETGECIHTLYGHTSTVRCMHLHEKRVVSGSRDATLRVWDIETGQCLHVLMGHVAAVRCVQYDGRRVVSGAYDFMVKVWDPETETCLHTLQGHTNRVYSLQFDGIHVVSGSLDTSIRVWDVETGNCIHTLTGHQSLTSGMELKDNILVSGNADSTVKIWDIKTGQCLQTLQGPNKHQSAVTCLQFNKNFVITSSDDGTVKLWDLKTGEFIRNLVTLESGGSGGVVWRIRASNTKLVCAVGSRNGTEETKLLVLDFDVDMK
TEAD-YAP block: TEAD-YAP interaction inhibition; HEK-TIYL cells, TEAD-Gal4/YAP UAS-luciferase luminescence; inhibition, % at 9.12 µM; actives 1.4% (n = 640,000); in the data active = inhibition above about 32%;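 also: 0% = median of test compound wells and 100% = reference inhibitor wells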
MITF primary: human MITF inhibition, primary screen | O75030 | AlphaScreen MITF homodimerization, bead proximity signal | inhibition, % at 2.6 µM | actives 0.91% (n = 650,000) | AID 1259374; in the data active = inhibition above about 50%;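 also: 0% = vehicle wells with protein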
GPR151 activ: activators of human GPR151 | Q8TDV0 | AID 1508602 | PathHunter beta-arrestin GPR151 cells, luminescence | actives 1% (n = 650,000) | activation, % at 11.2 µM; in the data active = activation above about 4.9%;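 also: 0% = median of compound wells and 100% = cells with positive control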
* hit, by the source's call.

SMILES	FBW7 act	TEAD-YAP block	MITF primary	GPR151 activ
O=C(CCc1ccccc1)NC(=S)Nc1cccc(S(=O)(=O)N2CCCC2)c1	0	47*	-7	1
CC(C)N1CCN(c2ncn(-c3ccc(Nc4ncc5ccc(-c6cnn(C)c6)c(Cl)c5n4)cc3)n2)CC1	0	90*	-9	-1
CCn1c(=O)n(CC(=O)NCCN(C)C)c(=O)c2ccccc21	0	3	-1	-1
CCc1c(C)sc(NC(=O)C2C3C=CC(C3)C2C(=O)O)c1C(=O)OC(C)C (stereo not drawn)	0	64*	-4	1
CCOc1ccccc1N(CC(=O)NC(C)CC)S(=O)(=O)c1ccc(C)cc1 (stereo not drawn)	0	4	4	-1
Cc1c(Cl)cccc1NC(=O)COc1ccc(Br)cc1Br	0	-4	-12	1
COc1cc(Nc2cc(Nc3ccccn3)ncn2)cc(OC)c1OC	0	-10	18	0
OC[C@@H]1CCCN1c1ccnc2c(-c3ccc4ccccc4c3)cnn12	0	60*	-10	-3
COC(=O)c1ccc(N2CCCCC2)c2c1C(=O)c1ccccc1C2=O	0	3	55*	4
CCC(=O)c1ccc(OCC(O)CN(CCO)CCO)cc1 (stereo not drawn)	0	4	14	-1
CN(C)Cc1c(C(=O)N/N=C/c2ccc(O)cc2O)nnn1-c1nonc1N	-1	24	15	0
CCN(CC)C(=O)C1CCCN(Cc2ccc(C)o2)C1 (stereo not drawn)	0	15	39	0
CC(=O)Nc1nnc(SCCN2CCOCC2)s1	0	10	7	2
Cc1ccc(/C=C2/SC(=S)N(c3ccc(CC(=O)O)cc3)C2=O)o1	0	-5	59*	1
O=C(NN=C1CCCCC1)c1n[nH]c2c1CCC2	0	57*	18	-1
COc1ccc(N(CC(=O)Nc2c(C)n(C)n(-c3ccccc3)c2=O)S(=O)(=O)c2ccccc2)cc1	0	3	0	0
CCOc1ccc(N(/C=C2\Sc3ccccc3C2=O)C(=O)c2cccc(Cl)c2)cc1	0	45*	9	-8
COCC(=O)N(CC1CCCO1)c1nnc(C)s1 (stereo not drawn)	0	34*	5	-4
NC(=O)[C@@H]1CCCN1C1CCN(c2cccc(NC(=O)CCCc3ccccc3)c2)CC1	0	39*	-8	1
CNC(=O)C(=O)c1c(C)n(C)c2ccccc12	0	6	-1	0
O=C(Nc1ccc2c(c1)oc1ccccc12)c1cc([N+](=O)[O-])ccc1Br	0	33*	2	1
COc1cc(Nc2cccc(C(=O)NCCOc3ccccc3)c2)cc(OC)c1OC	0	-60	12	0
Clc1ccc(OCCOCCn2ccnc2)cc1Cl	0	-8	43	0
O=C(CCCl)Nc1ncc(Cc2ccccc2)s1	0	-1	8	1
CCOC(=O)c1cnc2ccc(OC)cc2c1Nc1ccccc1C	0	-5	3	0
SMILES	FBW7 act	TEAD-YAP block	MITF primary	GPR151 activ
COc1ccc(OC)c(CN2CCN(Cc3ccc(OC)c(OC)c3OC)CC2)c1	0	-5	32	-1
COC(=O)c1ccccc1NC(=O)CCOc1ccccc1	0	-12	7	0
CN1C(=O)N(C)C(NNC(N)=S)C1NNC(N)=S (stereo not drawn)	0	88*	11	1
CC(C)(C)c1ncn(-c2ccc(Nc3nccc(-c4cncc(N5CCOCC5)c4)n3)cc2)n1	0	74*	-12	4
Cc1cc(C)c(NS(=O)(=O)c2ccc3c4c2CC(=O)N4CC(C)S3)c(C)c1 (stereo not drawn)	0	4	-4	0
O=C(N/N=C/c1cccc([N+](=O)[O-])c1)C1CC1C(=O)N/N=C/c1cccc([N+](=O)[O-])c1 (stereo not drawn)	1	3	13	0
CC(=O)NC1=NC(=O)/C(=C\c2ccc(I)o2)S1	0	-3	75*	1
COC(=O)C1=C(C)NC2=C(C(=O)CC(c3cccs3)C2)C1c1cc(OC)c(Br)cc1OC (stereo not drawn)	0	60*	-3	1
COCCNCC(=O)N1c2ccccc2Sc2ccccc21	1	10	8	2
Cc1cc(-c2nnco2)c(C)n1-c1ccccc1	0	-8	3	2
O=C(O)CCNC(=O)c1ccc(C#CC2(O)CCCCC2)cc1	1	2	21	-1
c1ccc(-c2nc(NCCN3CCOCC3)c3ncn(-c4ccccc4)c3n2)cc1	0	28	16	0
COc1cc(-c2nnc(C(=O)CSc3nc4ccccc4s3)o2)cc(OC)c1OC	0	1	9	1
CS(=O)(=O)N(CC(N)=O)c1cccc([N+](=O)[O-])c1	0	-1	-9	0
Fc1ccc(-c2cc3ncnc(N/N=C/c4ccncc4)c3s2)cc1	0	-4	-6	0
CO/N=C/c1ccc(OC)c(Oc2nc(OC)cc(OC)n2)c1	0	33*	4	2
O=C(Cc1ccc(F)cc1)Nc1cc(-n2ccnc2-c2ccccc2)ccn1	0	39*	-6	-1
c1ccc2c(c1)Cn1nc(-c3c[nH]c4ccccc34)nc1-2	0	77*	3	-10
Cc1cc(C)c(CSc2nnnn2-c2ccc(C(N)=O)cc2)c(C)c1	0	61*	19	-2
CCC(C)NC(=O)CN1C(=O)C(c2ccccc2)Oc2cccnc21 (stereo not drawn)	0	4	-13	1
O=C(NCCc1ccc(O)cc1)c1cc(N2CCN(Cc3ccc4c(c3)OCO4)CC2)nc2ccccc12	0	48*	12	0
COc1cc(C(=O)OCC(C)=O)ccc1OCc1c(C)noc1C	0	48*	9	-2
NNC(=O)C(Cc1ccccc1)NC(=O)OCc1ccccc1 (stereo not drawn)	0	8	6	1
COc1cc(OC)c(C2SCCN2S(=O)(=O)c2ccc(C)cc2)cc1OC (stereo not drawn)	0	-2	7	-1
C/C(=N/NC(=O)c1n[nH]c2c1CCC2)c1cccc(O)c1	0	40*	-1	1
SMILES	FBW7 act	TEAD-YAP block	MITF primary	GPR151 activ
CC(C)(C)NC(=O)Cn1c(=O)n(Cc2cccs2)c2ncccc21	0	3	12	0
C/C(=N\NC(=S)NC1CCCCC1)c1cccnc1	0	9	-2	3
CCCCNc1ncnc2c1cnn2-c1ccc(Cl)cc1	0	-54	0	1
CCc1ccc2c(c1)C1=C(SC(C(=O)OC)=C(C(=O)OC)C13SC(C(=O)OC)=C(C(=O)OC)S3)C(C)(C)N2	0	7	3	-1
COc1cc(Nc2cc(Nc3nccc4ccccc34)nc(N)n2)cc(OC)c1OC	0	77*	-1	-1
CC(C)Oc1cc(O)c2c(=O)c(-c3ccc(O)cc3)coc2c1	0	57*	3	0
CCCCN(Cc1ccccc1)c1ncnc(N)c1[N+](=O)[O-]	0	8	6	4
COc1cc(C(=O)N/N=C(\C)Cc2ccccc2)cc(OC)c1OC	0	58*	12	0
COc1cc(OC)cc(C(=O)N2N=C(C)CC2(O)C(F)(F)F)c1 (stereo not drawn)	0	50*	-14	-1
COc1ccc(NC(=O)c2ccc(NC(=O)CSc3nnc(N)s3)cc2)cc1	8.2*	-4	-7	-1
